Assay results as given in PubChem BioAssay (NCATS).
Records with an inconclusive call do not appear. The source made the active and inactive calls. Calls come from the whole dose curve; as a rule, active = well fitted curve in the direction sought with a large enough effect; inconclusive = small, poorly fitted or top-dose-only effect, or another doubt; inactive = no such curve, though single readings can be large; an effect the other way counts as inactive or inconclusive.

assay: qHTS of pediatric cancer cell lines to identify multiple opportunities for drug repurposing: Primary screen for control Hh wild type fibroblast cells (AID 1347106); conditions: Hh wild-type fibroblast viability, CellTiter-Glo luminescence, 48 h; series mostly up to 46 µM; activity change, negative = cytotoxic: at the top concentration; note: nearly all actives have a fitted effect of over 55% in size;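 for activity change, negative = cytotoxic: a drop in luminescence marks cytotoxicity and a rise apparent proliferation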
In short: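 Viability after 48 h compound treatment at 37C, 500-1,000 cells/well, read as ATP luminescence with CellTiter-Glo. Primary screens used 11-point (MIPE, 0.78 nM-46 µM) or 8-point (NPC, 0.59 nM-46 µM) final concentrations; follow-up screens used 11-point dilutions.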
% is set by controls: 0 for no effect and ±100 for the full control effect; potency is the fitted concentration of half-maximal effect.

Q: For `COc1ccccc1N1CCN(CCCNc2cc(=O)n(C)c(=O)n2C)CC1`, which “activity change, negative = cytotoxic” value is on record?
A: 13.5% (inactive)

Q: For `COc1cc(N2CCC(N3CCN(C)CC3)CC2)ccc1Nc1ncnc(Nc2ccccc2S(=O)(=O)C(C)C)n1`, which “activity change, negative = cytotoxic” value is on record?
A: -26% (inactive)

Q: Which “activity change, negative = cytotoxic” value does the source give for `N[C@H](CSC(c1ccccc1)(c1ccccc1)c1ccccc1)C(=O)O` here?
A: 0.494% (inactive)

Q: For `CC[C@H]1OC(=O)[C@H](C)[C@@H](O[C@H]2C[C@@](C)(OC)[C@@H](O)[C@H](C)O2)[C@H](C)[C@@H](O[C@@H]2O[C@H](C)C[C@H](N(C)C)[C@@H]2O)[C@](C)(O)C[C@@H](C)CN(C)[C@H](C)[C@@H](O)[C@]1(C)O`, which “activity change, negative = cytotoxic” value is on record?
A: 9.96% (inactive)

Q: For `OC[C@H]1O[C@@H](Oc2cc(O)cc(C=Cc3ccc(O)cc3)c2)[C@H](O)[C@@H](O)[C@H]1O`, which “activity change, negative = cytotoxic” value is on record?
A: 1.41% (inactive)

Q: For `NC(=O)c1ccc2nc(-c3ccc(Oc4ccc(Cl)cc4)cc3)[nH]c2c1`, which “activity change, negative = cytotoxic” value is on record?
A: -8.08% (inactive)

Q: For `O=c1ccn([C@@H]2O[C@H](CO)[C@H](O)[C@H]2O)c(=O)[nH]1`, which “activity change, negative = cytotoxic” value is on record?
A: -0.0666% (inactive)

Q: Which “activity change, negative = cytotoxic” value does the source give for `COC1CCC(N(C(=O)C2CCC(C)CC2)c2cc(C3=CCCCC3)sc2C(=O)O)CC1` (stereo not given) here?
A: 8.47% (inactive)

Q: For `CN(C)CCC(c1ccccc1)c1ccccn1` (stereo not given), which “activity change, negative = cytotoxic” value is on record?
A: 4.48% (inactive)

Q: For `CC=CC(=O)N(CC)c1ccccc1C`, which “activity change, negative = cytotoxic” value is on record?
A: 7.04% (inactive)

Q: With `CCC(CC)[C@H](NC(C)=O)[C@@H]1[C@H](O)[C@@H](C(=O)O)C[C@@H]1N=C(N)N` as the molecule, how does the “activity change, negative = cytotoxic” value read?
A: 11.3% (inactive)

Q: With `CC(C)(C)COc1ccc(-n2cc(C(=O)O)cn2)cc1C#N` as the molecule, how does the “activity change, negative = cytotoxic” value read?
A: 0.147% (inactive)

Q: For `COc1cc(NC(=O)c2ccc(-c3ccc(Cl)cc3)o2)cc(OC)c1`, which Potency is on record?
A: 10.5 µM (active)

Q: Which “activity change, negative = cytotoxic” value does the source give for `c1cc(-c2sc(-c3ccncc3)c(-c3ccncc3)c2-c2ccncc2)ccn1` here?
A: -20.4% (inactive)

Q: Which “activity change, negative = cytotoxic” value does the source give for `COc1ccc2cccc(CCNC(C)=O)c2c1` here?
A: -2.37% (inactive)

Q: With `CC(C)OC(=O)C(C)(C)Oc1ccc(C(=O)c2ccc(Cl)cc2)cc1` as the molecule, how does the Potency read?
A: inactive

Q: For `Cc1ccc(C(=O)Nc2cccc(C(F)(F)F)c2)cc1Nc1nc(-c2cccnc2)nc2c1cnn2C`, which “activity change, negative = cytotoxic” value is on record?
A: 11.8% (inactive)

Q: For `CCN(CC)C(=O)c1ccc(O)c(OC)c1`, which “activity change, negative = cytotoxic” value is on record?
A: 6.31% (inactive)

Q: With `N#Cc1ccc(NC(=O)Nc2ccccc2Br)c2n[nH]nc12` as the molecule, how does the “activity change, negative = cytotoxic” value read?
A: -5.2% (inactive)

Q: With `C[C@]12CC[C@@H]3c4ccc(O)cc4CC[C@H]3[C@H]1C[C@@H](O)[C@H]2O` as the molecule, how does the “activity change, negative = cytotoxic” value read?
A: -27.4% (inactive)

Q: Which “activity change, negative = cytotoxic” value does the source give for `CC1(C)Cc2c(sc(NC(=S)NC(=O)c3ccccc3)c2C(=O)O)CO1` here?
A: -11.4% (inactive)

Q: Which “activity change, negative = cytotoxic” value does the source give for `O=c1c(-c2ccc(O)cc2)coc2cc(O)ccc12` here?
A: 3.34% (inactive)

Q: For `O=C(O)c1cc(-c2ccccc2)nc2ccccc12`, which Potency is on record?
A: inactive

Q: With `CO[C@H]1C=CO[C@@]2(C)Oc3c(C)c(O)c4c(O)c(c5c(c4c3C2=O)NC2(CCN(CC(C)C)CC2)N=5)=NC(=O)C(C)=CC=C[C@H](C)[C@H](O)[C@@H](C)[C@@H](O)[C@@H](C)[C@H](OC(C)=O)[C@H]1C` as the molecule, how does the “activity change, negative = cytotoxic” value read?
A: -3.02% (inactive)

Q: With `CC(=O)CCCCn1c(=O)c2c(ncn2C)n(C)c1=O` as the molecule, how does the “activity change, negative = cytotoxic” value read?
A: 4.53% (inactive)

Q: Which “activity change, negative = cytotoxic” value does the source give for `CCCCCN(C)CCC(O)(P(=O)(O)O)P(=O)(O)O` here?
A: -2.61% (inactive)

Q: For `C=C1C(=O)OC(CCCCCCCC)C1C(=O)O` (stereo not given), which “activity change, negative = cytotoxic” value is on record?
A: 3.12% (inactive)

Q: For `Cc1ccc(C(C)(O)c2nc3ccccc3s2)c(C)c1` (stereo not given), which “activity change, negative = cytotoxic” value is on record?
A: -5.84% (inactive)

Q: With `COCCCCC(=NOCCN)c1ccc(C(F)(F)F)cc1` as the molecule, how does the “activity change, negative = cytotoxic” value read?
A: -12.3% (inactive)

Q: Which “activity change, negative = cytotoxic” value does the source give for `CN(C)c1cc(NC(=O)CNC(C)(C)C)c(O)c2c1C[C@@H]1C[C@H]3[C@H](N(C)C)C(=O)C(C(N)=O)=C(O)[C@@]3(O)C(=O)C1=C2O` here?
A: -1.07% (inactive)

Q: With `CC(=Cc1ccccc1)C=C1SC(=S)N(CC(=O)O)C1=O` as the molecule, how does the “activity change, negative = cytotoxic” value read?
A: 3.87% (inactive)

Q: Which “activity change, negative = cytotoxic” value does the source give for `NC(=O)NN=Cc1ccc([N+](=O)[O-])o1` here?
A: -2.49% (inactive)

Q: For `C[C@@H](O)[C@H]1C(=O)N2C(C(=O)O)=C(S[C@@H]3CN[C@H](C(=O)N(C)C)C3)[C@H](C)[C@H]12`, which Potency is on record?
A: inactive

Q: Which “activity change, negative = cytotoxic” value does the source give for `CCN(CC)CCNC(=O)c1ccc(N)cc1` here?
A: 21.5% (inactive)

Q: Which Potency does the source give for `CN1C[C@H]2c3ccccc3Oc3ccc(Cl)cc3[C@@H]2C1` here?
A: inactive

assay: qHTS of pediatric cancer cell lines to identify multiple opportunities for drug repurposing: Primary screen for Rh30 cells (AID 1347107); conditions: Rh30 rhabdomyosarcoma viability, CellTiter-Glo luminescence, 48 h; series mostly up to 46 µM; activity change, negative = cytotoxic: at the top concentration; note: nearly all actives have a fitted effect of over 75% in size
In short: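 Cells (500-1,000/well) rested 5 h, then received compounds for 48 h; metabolically active cells were measured by CellTiter-Glo luminescence. Final concentrations spanned up to 46 µM (MIPE, 11-point) or 0.59 nM-46 µM (NPC, 8-point) in primary screens, 11-point in follow-ups.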

Q: For `COc1ccccc1N1CCN(CCCNc2cc(=O)n(C)c(=O)n2C)CC1`, which “activity change, negative = cytotoxic” value is on record?
A: 23.8% (inactive)

Q: Which Potency does the source give for `COc1cc(N2CCC(N3CCN(C)CC3)CC2)ccc1Nc1ncnc(Nc2ccccc2S(=O)(=O)C(C)C)n1` here?
A: 5.26 µM (active)

Q: For `N[C@H](CSC(c1ccccc1)(c1ccccc1)c1ccccc1)C(=O)O`, which “activity change, negative = cytotoxic” value is on record?
A: 17.6% (inactive)

Q: With `CC[C@H]1OC(=O)[C@H](C)[C@@H](O[C@H]2C[C@@](C)(OC)[C@@H](O)[C@H](C)O2)[C@H](C)[C@@H](O[C@@H]2O[C@H](C)C[C@H](N(C)C)[C@@H]2O)[C@](C)(O)C[C@@H](C)CN(C)[C@H](C)[C@@H](O)[C@]1(C)O` as the molecule, how does the “activity change, negative = cytotoxic” value read?
A: 17.9% (inactive)

Q: Which “activity change, negative = cytotoxic” value does the source give for `OC[C@H]1O[C@@H](Oc2cc(O)cc(C=Cc3ccc(O)cc3)c2)[C@H](O)[C@@H](O)[C@H]1O` here?
A: 0.363% (inactive)

Q: Which “activity change, negative = cytotoxic” value does the source give for `NC(=O)c1ccc2nc(-c3ccc(Oc4ccc(Cl)cc4)cc3)[nH]c2c1` here?
A: 0.818% (inactive)

Q: Which “activity change, negative = cytotoxic” value does the source give for `O=c1ccn([C@@H]2O[C@H](CO)[C@H](O)[C@H]2O)c(=O)[nH]1` here?
A: 21.5% (inactive)

Q: Which “activity change, negative = cytotoxic” value does the source give for `COC1CCC(N(C(=O)C2CCC(C)CC2)c2cc(C3=CCCCC3)sc2C(=O)O)CC1` (stereo not given) here?
A: 13.5% (inactive)

Q: For `CN(C)CCC(c1ccccc1)c1ccccn1` (stereo not given), which “activity change, negative = cytotoxic” value is on record?
A: 5.93% (inactive)

Q: With `CC=CC(=O)N(CC)c1ccccc1C` as the molecule, how does the “activity change, negative = cytotoxic” value read?
A: 9.6% (inactive)

Q: Which “activity change, negative = cytotoxic” value does the source give for `CCC(CC)[C@H](NC(C)=O)[C@@H]1[C@H](O)[C@@H](C(=O)O)C[C@@H]1N=C(N)N` here?
A: -0.806% (inactive)

Q: For `CC(C)(C)COc1ccc(-n2cc(C(=O)O)cn2)cc1C#N`, which “activity change, negative = cytotoxic” value is on record?
A: 7.89% (inactive)

Q: Which Potency does the source give for `COc1cc(NC(=O)c2ccc(-c3ccc(Cl)cc3)o2)cc(OC)c1` here?
A: 7.43 µM (active)

Q: Which “activity change, negative = cytotoxic” value does the source give for `c1cc(-c2sc(-c3ccncc3)c(-c3ccncc3)c2-c2ccncc2)ccn1` here?
A: 5.93% (inactive)

Q: Which “activity change, negative = cytotoxic” value does the source give for `COc1ccc2cccc(CCNC(C)=O)c2c1` here?
A: 16.7% (inactive)

Q: For `CC(C)OC(=O)C(C)(C)Oc1ccc(C(=O)c2ccc(Cl)cc2)cc1`, which Potency is on record?
A: inactive

Q: With `Cc1ccc(C(=O)Nc2cccc(C(F)(F)F)c2)cc1Nc1nc(-c2cccnc2)nc2c1cnn2C` as the molecule, how does the Potency read?
A: 18.7 µM (active)

Q: For `CCN(CC)C(=O)c1ccc(O)c(OC)c1`, which “activity change, negative = cytotoxic” value is on record?
A: 23.7% (inactive)

Q: For `N#Cc1ccc(NC(=O)Nc2ccccc2Br)c2n[nH]nc12`, which “activity change, negative = cytotoxic” value is on record?
A: -4.41% (inactive)

Q: For `C[C@]12CC[C@@H]3c4ccc(O)cc4CC[C@H]3[C@H]1C[C@@H](O)[C@H]2O`, which “activity change, negative = cytotoxic” value is on record?
A: 12.2% (inactive)

Q: With `CC1(C)Cc2c(sc(NC(=S)NC(=O)c3ccccc3)c2C(=O)O)CO1` as the molecule, how does the “activity change, negative = cytotoxic” value read?
A: 10.8% (inactive)

Q: For `O=c1c(-c2ccc(O)cc2)coc2cc(O)ccc12`, which “activity change, negative = cytotoxic” value is on record?
A: 14.6% (inactive)

Q: For `O=C(O)c1cc(-c2ccccc2)nc2ccccc12`, which Potency is on record?
A: inactive

Q: For `CO[C@H]1C=CO[C@@]2(C)Oc3c(C)c(O)c4c(O)c(c5c(c4c3C2=O)NC2(CCN(CC(C)C)CC2)N=5)=NC(=O)C(C)=CC=C[C@H](C)[C@H](O)[C@@H](C)[C@@H](O)[C@@H](C)[C@H](OC(C)=O)[C@H]1C`, which “activity change, negative = cytotoxic” value is on record?
A: -5.36% (inactive)

Q: With `CC(=O)CCCCn1c(=O)c2c(ncn2C)n(C)c1=O` as the molecule, how does the “activity change, negative = cytotoxic” value read?
A: 17.1% (inactive)

Q: For `CCCCCN(C)CCC(O)(P(=O)(O)O)P(=O)(O)O`, which “activity change, negative = cytotoxic” value is on record?
A: 7.58% (inactive)

Q: For `C=C1C(=O)OC(CCCCCCCC)C1C(=O)O` (stereo not given), which “activity change, negative = cytotoxic” value is on record?
A: 21.4% (inactive)

Q: For `Cc1ccc(C(C)(O)c2nc3ccccc3s2)c(C)c1` (stereo not given), which “activity change, negative = cytotoxic” value is on record?
A: 4.22% (inactive)

Q: For `COCCCCC(=NOCCN)c1ccc(C(F)(F)F)cc1`, which Potency is on record?
A: 23.5 µM (active)

Q: Which “activity change, negative = cytotoxic” value does the source give for `CN(C)c1cc(NC(=O)CNC(C)(C)C)c(O)c2c1C[C@@H]1C[C@H]3[C@H](N(C)C)C(=O)C(C(N)=O)=C(O)[C@@]3(O)C(=O)C1=C2O` here?
A: 8.63% (inactive)

Q: For `CC(=Cc1ccccc1)C=C1SC(=S)N(CC(=O)O)C1=O`, which “activity change, negative = cytotoxic” value is on record?
A: 14.2% (inactive)

Q: For `NC(=O)NN=Cc1ccc([N+](=O)[O-])o1`, which “activity change, negative = cytotoxic” value is on record?
A: 12.3% (inactive)

Q: For `C[C@@H](O)[C@H]1C(=O)N2C(C(=O)O)=C(S[C@@H]3CN[C@H](C(=O)N(C)C)C3)[C@H](C)[C@H]12`, which Potency is on record?
A: inactive

Q: Which “activity change, negative = cytotoxic” value does the source give for `CCN(CC)CCNC(=O)c1ccc(N)cc1` here?
A: 20.2% (inactive)

Q: For `CN1C[C@H]2c3ccccc3Oc3ccc(Cl)cc3[C@@H]2C1`, which Potency is on record?
A: inactive
